Screening data deposited in PubChem by several laboratories.
The sample as a whole holds a higher share of hits than the screen did.
HePTP inh – human HePTP phosphatase inhibition; recombinant HePTP phosphatase activity, OD absorbance; P35236; 0.64% of 110,000 active; inhibition, % at 20 µM; in the data active = inhibition above about 50%
D1 mod – allosteric modulators of human D1 dopamine receptor | 5.9% of 58,000 active | P21728 | AID 641 | HEK293 D1, CRE-luciferase, dopamine EC30 potentiation; actives deviate in either direction | B-score at 10 µM;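 active = luminescence count or its row- and column-corrected plate score outside the 99.7% band of the plate's sample wells, on either side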
Target sequence (P21728 whole entry, looked up): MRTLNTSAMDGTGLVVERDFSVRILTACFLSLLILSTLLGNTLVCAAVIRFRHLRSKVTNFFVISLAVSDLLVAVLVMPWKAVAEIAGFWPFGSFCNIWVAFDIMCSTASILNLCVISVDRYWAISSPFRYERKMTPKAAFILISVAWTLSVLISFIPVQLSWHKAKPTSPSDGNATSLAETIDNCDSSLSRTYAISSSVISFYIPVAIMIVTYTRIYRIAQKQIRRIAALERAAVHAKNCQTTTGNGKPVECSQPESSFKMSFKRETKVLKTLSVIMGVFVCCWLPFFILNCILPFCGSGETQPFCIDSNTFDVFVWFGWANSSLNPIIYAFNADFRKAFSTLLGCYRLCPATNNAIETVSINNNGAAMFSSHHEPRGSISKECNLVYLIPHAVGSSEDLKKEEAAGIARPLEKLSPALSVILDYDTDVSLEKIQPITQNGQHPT
PLAP act – human PLAP activation; activation fold at 20 µM; purified PLAP enzyme, luminescent substrate read-out; stronger effect = higher value; 1.2% of 96,000 active; AID 696; in the data active = activation fold above about 2
hDAT+cocaine – human DAT dopamine uptake with cocaine, either direction | Q01959 | LLC-PK1 hDAT cells, [14C]-dopamine uptake with cocaine IC80; actives deviate in either direction | B-score at 10 µM | 1.3% of 110,000 active | AID 449768;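 active = Z score or B-score, a plate-position-corrected score, falls beyond the plate's 99.7% confidence bounds, in either direction; inactive = both scores lie inside the 99.7% bounds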
TNAP act DEA – human TNAP activation, intermediate phosphate acceptor | purified TNAP, CDP-star luminescence, 100 mM DEA, 30 min; stronger effect = higher value; scale: 0 levamisole-inhibited, 1 vehicle-only enzyme | 64,000 tested, under 10 active | activation factor at 20 µM;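 active = activation factor of at least 2 at 20 µM, relative to controls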
Candida biofilm – kills Candida albicans biofilms | C. albicans biofilm + clotrimazole, Alamar Blue | inhibition, % at 6 µM | 0.14% of 85,000 active | AID 834;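 active = inhibition above 20%; inactive = inhibition below 20%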;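 also: preformed 24 hr biofilms exposed to compound for 48 hr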
Large screens that a line does not name were inactive.

CC12CCC(c3c(C(=O)Nc4nccs4)nn(-c4ccccc4)c31)C2(C)C (stereo not drawn)	PLAP act 2
COc1ccccc1C1CC(=O)Nc2cc3c(cc21)OCCO3 (stereo not drawn)	none
Cc1cc(Cl)ccc1NC(=O)c1ccc(CN(c2ccccc2)S(C)(=O)=O)cc1	none (no result: D1 mod, PLAP act, hDAT+cocaine, TNAP act DEA, Candida biofilm)
C/C=C/Cn1c(SC)nc2c1c(=O)[nH]c(=O)n2C	none
O=C(/C=C/c1cccc([N+](=O)[O-])c1)Nc1cccnc1	none (no result: D1 mod, PLAP act, hDAT+cocaine, TNAP act DEA, Candida biofilm)
CCOC(=O)c1oc2ccccc2c1N	none (no result: HePTP inh, D1 mod, TNAP act DEA)
COc1ccc(-c2nnc(Nc3nc4c(OC)cccc4s3)o2)c(OC)c1	none (no result: HePTP inh, PLAP act, TNAP act DEA)
Cc1ccc(-c2cc3nc(C)cc(NCc4ccco4)n3n2)cc1	hDAT+cocaine -3.9
CCC(=O)Nc1ccc(NC(=O)/C=C/c2ccc(-c3ccc(Cl)cc3Cl)o2)cc1	none (no result: D1 mod, PLAP act, hDAT+cocaine, TNAP act DEA, Candida biofilm)
COc1ccc(OCC2CNC(=O)O2)cc1 (stereo not drawn)	none (no result: D1 mod, PLAP act, hDAT+cocaine)
CCc1nnc2n1N=C(c1ccc(-c3cc(Cl)ccc3Cl)o1)CS2	Candida biofilm 24
Cc1ccc(Cn2c(/N=C/c3ccccc3O)nc3ccccc32)cc1	none (no result: D1 mod, PLAP act, hDAT+cocaine, TNAP act DEA, Candida biofilm)
COc1ccc(OCc2nnc(SC3CCOC3=O)n2-c2ccccc2)cc1 (stereo not drawn)	none
COc1ccc(-c2nnc(Nc3nc4c(OC)cccc4s3)o2)cc1	PLAP act 2.3 (no result: D1 mod, hDAT+cocaine)
CC(C)NC(=O)NC(=O)CSc1nnc(COc2ccccc2F)n1C(C)C1CC2CCC1C2 (stereo not drawn)	hDAT+cocaine 2.6 (no result: HePTP inh, D1 mod, TNAP act DEA)
O=S1(=O)C=C(Sc2nc3cc(Cl)ccc3o2)c2ccccc21	D1 mod -2.3 (no result: Candida biofilm)
CN1CC=C2C(C#N)=C(N)C(C#N)(C#N)C(c3cccc(Cl)c3Cl)C2C1 (stereo not drawn)	D1 mod -4.7
Cc1ccc(N(C(C)C(=O)O)S(=O)(=O)c2cccnc2)cc1 (stereo not drawn)	Candida biofilm 24
O=C(Nc1ncc(Cc2ccc(Cl)cc2)s1)c1ccccc1Cl	none (no result: D1 mod, PLAP act, hDAT+cocaine, TNAP act DEA, Candida biofilm)
COc1ccc(-c2nnn(CC(=O)N(Cc3ccccc3Cl)C(C(=O)NCC3CCCO3)c3ccco3)n2)cc1OC (stereo not drawn)	PLAP act 2 (no result: HePTP inh, D1 mod, TNAP act DEA, Candida biofilm)
O=C(Nc1ccc2oc(-c3ccc(Cl)c(Cl)c3)nc2c1)c1ncn[nH]1	PLAP act 2.6 (no result: HePTP inh, D1 mod, TNAP act DEA, Candida biofilm)
COc1cc(C2=NOC(C(=O)NCc3ccc(F)cc3)C2)cc(OC)c1OC (stereo not drawn)	none (no result: hDAT+cocaine, Candida biofilm)
O=c1/c(=C/c2ccccn2)sc2nc3ccccc3n12	D1 mod -3.8 (no result: hDAT+cocaine)
O=C1NC(=S)S/C1=C/c1ccc(Cl)cc1	none (no result: D1 mod, PLAP act, hDAT+cocaine, TNAP act DEA, Candida biofilm)
COc1ccc(C(=O)Nc2cccc(-c3nc4ccccc4s3)c2C)cc1	none (no result: D1 mod, PLAP act, hDAT+cocaine, TNAP act DEA, Candida biofilm)
Cc1ccc(-c2nc3cc(NC(=O)C(C)C)ccc3o2)cc1C	D1 mod -3 (no result: PLAP act)
O=C1NC(=S)N/C1=C\c1ccc(-c2cc([N+](=O)[O-])ccc2Br)o1	HePTP inh 102 (no result: D1 mod, PLAP act, hDAT+cocaine, TNAP act DEA, Candida biofilm)
COc1ccccc1NC(=O)N(Cc1ccco1)Cc1cc2ccc(C)c(C)c2[nH]c1=O	hDAT+cocaine 2.6
CSc1nnc(Cn2c(=O)sc3ccccc32)n1-c1ccccc1	none
COC(=O)c1cc(NC(=O)/C=C/c2cccc([N+](=O)[O-])c2)cc(C(=O)OC)c1	none (no result: D1 mod, PLAP act, hDAT+cocaine, TNAP act DEA, Candida biofilm)
CCCn1nc2cc(C(=O)NCc3ccc(OC)cc3)ccc2c1OCC	hDAT+cocaine 2.3 (no result: HePTP inh, D1 mod, TNAP act DEA, Candida biofilm)
CCOC(=O)C1=C(C)N=c2s/c(=C\c3ccc(O)cc3)c(=O)n2C1c1cccc(OC)c1 (stereo not drawn)	none (no result: D1 mod, PLAP act, hDAT+cocaine, TNAP act DEA, Candida biofilm)
COCC(=O)Nc1nc2ccc(C)cc2s1	D1 mod -5
O=C(N/N=C/c1cccc2ccccc12)c1cc(-c2cccc3ccccc23)n[nH]1	none (no result: D1 mod, PLAP act, hDAT+cocaine, TNAP act DEA, Candida biofilm)
CCCn1nc2cc(C(=O)NC3CCc4ccccc43)ccc2c1OCC (stereo not drawn)	hDAT+cocaine 2.3 (no result: HePTP inh, D1 mod, TNAP act DEA, Candida biofilm)
COC(=O)c1ccc(CSc2nnc(CCCN3C(=O)c4cccc5cccc(c45)C3=O)n2-c2ccccc2)cc1	none (no result: D1 mod, PLAP act, hDAT+cocaine, TNAP act DEA, Candida biofilm)
CCC(C)(C)C1CCc2c(sc(NC(=O)c3cnccn3)c2C(=O)OC)C1 (stereo not drawn)	none (no result: D1 mod, PLAP act, hDAT+cocaine, TNAP act DEA, Candida biofilm)
CN(C)c1oc(-c2ccccc2)nc1C#N	none (no result: HePTP inh, D1 mod, TNAP act DEA, Candida biofilm)
CCCCCCCCC[n+]1cccc2c3ccccc3ccc21	hDAT+cocaine 3.2 (no result: HePTP inh, D1 mod, TNAP act DEA, Candida biofilm)
O=C(O)c1nn2c(c1Cl)NC(c1cccs1)CC2C(F)(F)F (stereo not drawn)	none (no result: D1 mod, PLAP act, hDAT+cocaine, TNAP act DEA, Candida biofilm)
Oc1ccc(-c2nc(-c3ccccc3)c(-c3cccs3)[nH]2)cc1O	none (no result: D1 mod, PLAP act, hDAT+cocaine, TNAP act DEA, Candida biofilm)
